Assay [1] in a line: qHTS assay to identify small molecule agonists of the estrogen receptor alpha (ER-alpha) signaling pathway in the presence of an antagonist - cell viability counter screen (AID 1259386).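 Also: cells exposed to compounds for 22 h at 37 °C before the viability read; nearly all actives have a fitted effect of over 30% in size.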 Also: potency is read from the fitted curve at half-maximal effect. As to activity change, negative = cytotoxicity: series mostly up to about 92 µM. In outline:
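The test measures whether compounds kill ER-alpha reporter cells (VM7Luc4E2) under antagonist co-treatment (ICI-182,780, 10.0nM). Fluorescence from CellTiter-Fluor is read after a 22hr exposure.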
(In general: qHTS replaces the single test concentration by a dilution series.)

The target in assay [2] is Progesterone receptor (Homo sapiens) (UniProt P06401). The assay can be described thus: qHTS assay to identify small molecule agonists of the progesterone receptor (PR) signaling pathway (AID 1346784; calls by dose curve; also: nearly all actives have a fitted effect of over 30% in size). In outline: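 The screen uses PR-UAS-bla HEK 293T cells in charcoal-stripped serum (2%). Compounds are applied for 16 hr at 37C after a 6 hr pre-incubation, and reporter activity is detected with a FRET beta-lactamase substrate after 2 hr at room temperature.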

For assay [3] the target is unchanged. The assay is described as follows: qHTS assay to identify small molecule antagonists of the progesterone receptor (PR) signaling pathway (AID 1346795; active = well fitted inhibition curve with a large enough effect in the signal ratio in the repeat runs, not every such curve was filed as active; the % refers to the signal ratio; also: potency is read from the fitted curve at half-maximal effect). In short, it runs like this:
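After 6 hr plating at 37C in 2% stripped-serum medium, PR-UAS-bla HEK293T cells got compounds, then 1 nM R5020. Sixteen hours later, LiveBLAzer substrate was applied for 2 hr at room temperature and fluorescence was recorded.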

Assay [4] is described as follows: qHTS assay to identify small molecule antagonists of the progesterone receptor (PR) signaling pathway - cell viability counter screen (AID 1346798). Also: series mostly up to about 92 µM; nearly all actives have a fitted effect of over 50% in size. In short, it runs like this:
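Viability was determined by ATP-based luminescence (CellTiter-Glo) in PR-UAS-bla HEK293T cells cultured in 2% charcoal-stripped serum and incubated 16 hr with compounds under R5020 stimulation.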

A short description of assay [5]: qHTS assay to identify small molecule agonists of the progesterone receptor (PR) signaling pathway - cell viability counter screen (AID 1346799; calls by dose curve; also: nearly all actives have a fitted effect of over 45% in size). In short, it runs like this: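 Viability was scored by ATP luminescence (CellTiter-Glo, 30 min, room temperature) in the same wells used for the reporter readout, after 16 hr compound exposure of PR-UAS-bla HEK293T cells.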

The nature of assay [6]: qHTS assay to identify small molecule antagonists of the TGF-beta/Smad signaling pathway - cell viability counter screen (AID 1346824). Also: nearly all actives have a fitted effect of over 50% in size. In outline:
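Cytotoxicity counter-screen run in the same wells as the beta-lactamase Smad reporter read: CellTiter-Glo luminescence after 30 min at room temperature. HEK 293T SBE-bla cells had 5 hr compound exposure at 37 C with TGF-beta1 (0.25 ng/mL stock).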

Assay [7] can be described thus: qHTS assay to identify small molecule agonists of the TGF-beta/Smad signaling pathway - cell viability counter screen (AID 1346829). Also: top concentration of the series differs between compounds; nearly all actives have a fitted effect of over 45% in size. In outline: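 Here the cytotoxicity of library compounds is measured in SBE-bla HEK 293T cells treated for 5 hr, using CellTiter-Glo added to wells already read for the beta-lactamase reporter.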
A short description of assay [8]: qHTS assay to identify small molecule agonists of the TGF-beta/Smad signaling pathway (AID 1346859; active = well fitted activation curve with a large enough effect in the signal ratio in the repeat runs, not every such curve was filed as active; the % refers to the signal ratio; also: series mostly up to about 77 µM). In outline: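 Dual-wavelength fluorescence (460/530 nm emission) quantified beta-lactamase expression under the Smad binding element in HEK 293T cells following 5 hr compound treatment at 37 C.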
The nature of assay [9]: Caspase-3/7 induction in CHO-K1 cells by small molecules, qHTS cell viability counter screen (AID 1346979). Also: nearly all actives have a fitted effect of over 35% in size. Also: potency is read from the fitted curve at half-maximal effect. In short, it runs like this: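 Seeding: 1,500 CHO-K1 cells/well. Rest: 5hr, 37C. Treatment: compounds in DMSO, 16hr. Read: CellTiter-Fluor, 1hr, fluorescence.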
Assay [10] in a line: Caspase-3/7 induction in CHO-K1 cells by small molecules, qHTS assay (AID 1346980). Also: nearly all actives have a fitted effect of over 15% in size. In outline: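 Luminescent Caspase-Glo 3/7 read (30min, room temperature) quantified apoptosis induction. Cells were wild-type CHO-K1, treated with compound for 17hr at 37 C and 5% CO2.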
Assay [11] in a line: Caspase-3/7 induction in HepG2 cells by small molecules, qHTS cell viability counter screen (AID 1346981). Also: nearly all actives have a fitted effect of over 30% in size. Also: potency is read from the fitted curve at half-maximal effect. As to activity change, negative = cytotoxicity: series mostly up to about 92 µM. In short, it runs like this: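 Treatment of HepG2 cells with DMSO-delivered compounds ran 16 hr at 37 C following a 5-hr pre-incubation of 2,000 cells/well. CellTiter-Fluor fluorescence, read after 1 hr, served as the viability measure in a qHTS format.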
In assay [12] the target is Nuclear receptor subfamily 1 group I member 2 (Rattus norvegicus) (UniProt Q9R1A7). The assay can be described thus: Rat pregnane X receptor (rPXR) activation by small molecules, qHTS assay (AID 1346983). Also: nearly all actives have a fitted effect of over 20% in size. The settings on record: rPXR luciferase reporter cells, One-Glo luminescence, 24 h; stronger effect = higher value. In outline:
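Luminescent readout (One-Glo luciferase, 30 min room temperature) followed 24 hr compound treatment at 37 C of rPXR cells plated 2,000 per well and preincubated 5hr; qHTS format with compounds delivered in DMSO.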

Assay [13] has as its target Nuclear receptor subfamily 1 group I member 2 (Homo sapiens) (UniProt O75469). The assay is described as follows: Human pregnane X receptor (PXR) activation by small molecules, qHTS assay (AID 1346985). Also: nearly all actives have a fitted effect of over 40% in size. In short, it runs like this: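 DPX-2 cells (HepG2 co-transfected with a PXR response element and a CYP3A4-promoter luciferase construct) were seeded at 2,000 per well, rested 5 hr at 37C, then exposed to DMSO-dissolved compounds for 24 hr. Activation was read as luciferase luminescence.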

In assay [14] the target is Cytochrome P450 2D6 (Homo sapiens) (UniProt P10635). The assay is described as follows: Cytochrome P450 Family 2 Subfamily D Member 6 (CYP2D6) small molecule antagonists: luciferase reporter qHTS assay (AID 1671196). Also: nearly all actives have a fitted effect of over 50% in size. Also: potency is read from the fitted curve at half-maximal effect. As to activity change, negative = inhibition: series mostly up to about 120 µM. In short, it runs like this:
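Chemicals tested for interference with CYP2D6 activity; proluciferin substrate, NADPH regeneration, 1 h at room temperature, luminescent detection.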
Background: A reporter such as luciferase makes a cellular process visible.

A short description of assay [15]: Human pregnane X receptor (PXR) small molecule agonists, qHTS cell viability counter screen (AID 1346977). Also: nearly all actives have a fitted effect of over 50% in size. Also: potency is read from the fitted curve at half-maximal effect. In short, it runs like this:
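HepG2 cells stably carrying the PXR-Luc reporter are cultured with 5% charcoal-stripped FBS and treated with compounds for 24hr. CellTiter-Fluor is added at 23hr and fluorescence is read after 1hr.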

Assay [16] addresses Nuclear receptor subfamily 1 group I member 2 (Homo sapiens) (UniProt O75469). The assay is described as follows: Human pregnane X receptor (PXR) small molecule agonists, qHTS assay (AID 1346982). Also: nearly all actives have a fitted effect of over 35% in size. Also: potency is read from the fitted curve at half-maximal effect. In outline: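 Stable HepG2 line reporting PXR-mediated CYP3A4 expression via luciferase. Treatment: 24 hr with compounds in DMSO at 37 C. Detection: ONE-Glo luminescence.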
Assay [17] deals with Thyrotropin-releasing hormone receptor (Homo sapiens) (UniProt P34981). The assay is described as follows: qHTS assay to identify small molecule antagonists of the thyrotropin-releasing hormone receptor (TRHR) signaling pathway (AID 1346877; active = well fitted inhibition curve with a large enough effect in the repeat runs, not every such curve was filed as active; also: series mostly up to about 51 µM). In short, it runs like this:
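Overnight-plated (18 h, 37 °C) HEK293 cells expressing TRHR were dye-loaded 2 h, treated with compound, then stimulated with TRH at 1 nM final. Fluorescence intensity was captured every second for 3 min.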

Assay [18] has the same target. The assay can be described thus: qHTS assay to identify small molecule agonists of the thyrotropin-releasing hormone receptor (TRHR) signaling pathway (AID 1346891; calls by dose curve;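 also: HEK293 cells expressing TRHR with calcium dye readout; series mostly up to about 58 µM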). In short, it runs like this:
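Kinetic fluorescence (3 min, 1 s intervals) reported intracellular calcium after compound transfer onto TRHR-Hek293 cells pre-loaded with dye for 2 h at 37 °C.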

A short description of assay [19]: Caspase-3/7 induction in HepG2 cells by small molecules, qHTS assay (AID 1346978). Also: nearly all actives have a fitted effect of over 15% in size. In short, it runs like this: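 Caspase-3/7 induction was measured by Caspase-Glo 3/7 luminescence (30 min, room temperature) after a 17 hr compound exposure of wild-type HepG2 cells seeded at 2,000 per well and pre-incubated 5 hr.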

Results filed as inconclusive are left out. A structure can be active in one record and inactive in another. The source made the active and inactive calls. Unless noted, calls follow the shape of the dose curve; as a rule, active = well fitted curve in the direction sought with a large enough effect in the repeat runs; inconclusive = weak or mixed curves; inactive = no such curve, though single readings can be large; an effect the other way counts as inactive or inconclusive.
% is scaled to controls: 0 for no effect and ±100 for the full control effect.

Sequence of Cytochrome P450 2D6 (Homo sapiens) (P10635 whole entry, looked up): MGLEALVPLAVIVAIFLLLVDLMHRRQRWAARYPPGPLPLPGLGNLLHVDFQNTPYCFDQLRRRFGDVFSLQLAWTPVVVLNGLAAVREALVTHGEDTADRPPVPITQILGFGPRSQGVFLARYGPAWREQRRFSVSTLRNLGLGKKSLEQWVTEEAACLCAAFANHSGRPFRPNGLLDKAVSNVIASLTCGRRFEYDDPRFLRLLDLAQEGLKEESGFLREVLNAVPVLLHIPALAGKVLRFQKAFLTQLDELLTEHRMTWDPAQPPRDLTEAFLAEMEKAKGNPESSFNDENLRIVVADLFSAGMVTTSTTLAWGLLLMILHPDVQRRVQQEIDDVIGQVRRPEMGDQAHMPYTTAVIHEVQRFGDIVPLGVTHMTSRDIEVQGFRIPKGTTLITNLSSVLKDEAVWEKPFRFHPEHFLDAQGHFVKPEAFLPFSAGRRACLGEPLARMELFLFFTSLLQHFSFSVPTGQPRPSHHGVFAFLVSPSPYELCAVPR
Sequence of Nuclear receptor subfamily 1 group I member 2 (Rattus norvegicus) (Q9R1A7 whole entry, looked up): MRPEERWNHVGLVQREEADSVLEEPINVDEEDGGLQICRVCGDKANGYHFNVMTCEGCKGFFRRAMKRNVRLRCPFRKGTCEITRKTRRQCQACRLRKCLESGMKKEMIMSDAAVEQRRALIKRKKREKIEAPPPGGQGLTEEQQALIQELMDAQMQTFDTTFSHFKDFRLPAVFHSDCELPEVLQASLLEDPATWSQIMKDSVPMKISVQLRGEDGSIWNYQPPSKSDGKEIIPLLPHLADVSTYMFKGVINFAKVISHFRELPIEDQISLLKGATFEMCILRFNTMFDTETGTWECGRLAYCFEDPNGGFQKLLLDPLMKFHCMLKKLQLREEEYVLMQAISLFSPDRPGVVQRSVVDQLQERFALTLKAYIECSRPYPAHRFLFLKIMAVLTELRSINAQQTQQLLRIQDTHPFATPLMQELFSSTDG
Sequence of Nuclear receptor subfamily 1 group I member 2 (Homo sapiens) (O75469 whole entry, looked up): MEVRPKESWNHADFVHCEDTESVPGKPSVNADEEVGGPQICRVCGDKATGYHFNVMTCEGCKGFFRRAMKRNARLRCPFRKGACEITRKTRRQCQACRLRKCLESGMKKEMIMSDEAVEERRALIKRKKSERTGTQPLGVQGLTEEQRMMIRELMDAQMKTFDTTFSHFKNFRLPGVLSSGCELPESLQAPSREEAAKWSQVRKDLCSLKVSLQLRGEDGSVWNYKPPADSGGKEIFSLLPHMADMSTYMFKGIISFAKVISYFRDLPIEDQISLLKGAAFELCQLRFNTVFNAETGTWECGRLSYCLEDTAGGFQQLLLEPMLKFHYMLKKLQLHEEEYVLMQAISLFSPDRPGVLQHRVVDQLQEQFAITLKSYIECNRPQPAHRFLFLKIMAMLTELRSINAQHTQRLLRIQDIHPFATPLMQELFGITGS
Sequence of Thyrotropin-releasing hormone receptor (Homo sapiens) (P34981 whole entry, looked up): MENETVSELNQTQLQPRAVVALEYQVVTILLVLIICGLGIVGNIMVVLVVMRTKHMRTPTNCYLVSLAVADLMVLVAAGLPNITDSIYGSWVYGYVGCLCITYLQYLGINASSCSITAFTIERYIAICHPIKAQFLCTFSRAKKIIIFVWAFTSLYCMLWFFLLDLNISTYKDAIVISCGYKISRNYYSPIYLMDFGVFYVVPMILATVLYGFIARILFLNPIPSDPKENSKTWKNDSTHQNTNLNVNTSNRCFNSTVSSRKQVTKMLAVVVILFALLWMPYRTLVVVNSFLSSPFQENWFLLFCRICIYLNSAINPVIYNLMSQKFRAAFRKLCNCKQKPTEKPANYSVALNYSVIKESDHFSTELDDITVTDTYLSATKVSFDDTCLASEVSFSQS
Sequence of Progesterone receptor (Homo sapiens) (P06401 whole entry, looked up): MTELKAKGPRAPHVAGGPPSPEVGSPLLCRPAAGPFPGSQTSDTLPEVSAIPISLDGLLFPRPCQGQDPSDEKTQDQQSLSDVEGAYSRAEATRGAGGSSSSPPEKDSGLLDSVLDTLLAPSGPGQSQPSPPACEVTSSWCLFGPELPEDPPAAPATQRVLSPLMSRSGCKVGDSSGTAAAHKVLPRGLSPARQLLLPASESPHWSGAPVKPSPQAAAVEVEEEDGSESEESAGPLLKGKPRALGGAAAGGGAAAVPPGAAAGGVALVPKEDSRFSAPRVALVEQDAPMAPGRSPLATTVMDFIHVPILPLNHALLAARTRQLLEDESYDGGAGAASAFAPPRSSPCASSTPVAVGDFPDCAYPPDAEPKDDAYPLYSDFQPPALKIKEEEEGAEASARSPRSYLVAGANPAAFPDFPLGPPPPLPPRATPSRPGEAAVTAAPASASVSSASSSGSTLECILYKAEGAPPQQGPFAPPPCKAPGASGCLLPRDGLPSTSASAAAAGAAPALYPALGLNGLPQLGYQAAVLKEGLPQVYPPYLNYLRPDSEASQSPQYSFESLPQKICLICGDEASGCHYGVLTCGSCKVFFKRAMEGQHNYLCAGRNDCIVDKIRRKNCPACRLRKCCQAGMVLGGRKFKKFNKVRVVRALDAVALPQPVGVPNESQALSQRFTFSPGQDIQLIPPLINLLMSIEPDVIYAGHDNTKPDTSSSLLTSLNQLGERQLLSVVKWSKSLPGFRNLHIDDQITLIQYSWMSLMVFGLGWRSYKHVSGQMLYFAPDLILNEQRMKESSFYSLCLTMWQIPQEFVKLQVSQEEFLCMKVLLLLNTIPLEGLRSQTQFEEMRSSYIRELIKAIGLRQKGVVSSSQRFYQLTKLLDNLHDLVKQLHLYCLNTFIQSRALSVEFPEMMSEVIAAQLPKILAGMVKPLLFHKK

As to `Cc1cc(C(C)(C)C)cc(C)c1CC1=NCCN1`, the Potency entry in assay [1], in [2], in assay [3], in assay [4], in assay [5] and in [6] was “inactive” throughout. The Potency result in assay [7], in [8], in assay [9], in assay [10], in assay [11] and in assay [13] was “inactive” throughout. For the same molecule, the max activation in assay [12] is -6.02% (inactive). The Potency in [14] was 3.47 µM (active).
For `C=Cc1cccc(C)c1`, the Potency entry in assay [1], in [2], in assay [3], in assay [4], in [5] and in assay [6] was “inactive” each time. Further, the Potency entry in assay [7], in assay [8], in [15], in assay [10], in assay [11] and in assay [16] was “inactive” each time. Also, the Potency in [9] is 60.5 µM (active) and inactive; in assay [14] it was 39.5 µM (active) and inactive.
Take `CNc1ccc([N+](=O)[O-])cc1`: the Potency in assay [1] was 34.4 µM (active); in assay [3] it was 54.6 µM (active); in [9], 48.7 µM (active); in assay [11], 30.7 µM (active); in assay [16], 54.6 µM (active). For the same molecule, the Potency entry in assay [2], in assay [4], in [5], in [6], in assay [7] and in [8] was “inactive” in each case. Besides, the Potency entry in assay [17] and in assay [10] was “inactive” in each case. Also, the molecule was called inactive in assay [18].
For `Cc1ccc(N/N=c2\c(=O)cc/c(=N\Nc3ccc(S(=O)(=O)O)cc3)c2=O)c(C)c1`, the Potency in assay [1] was 34.4 µM (active); in [15], 30.6 µM (active); in [9], 27.3 µM (active); in [11], 54.5 µM (active). Besides, the Potency entry in [2], in [3], in assay [4], in assay [5], in assay [6] and in [7] was “inactive” in each case. Also, the Potency result in [17], in assay [19] and in assay [10] was “inactive” in each case. The outcome in assay [18] was inactive.
Regarding `CC(C)Cn1cnc2c(N)nc3ccccc3c21`, the activity change, negative = cytotoxicity was -6.27% [at 19 µM] (inactive) in assay [1]; 10.2% [at 18.9 µM] (inactive) in [4]; 13.4% [at 19 µM] (inactive) in assay [5]; 6.14% [at 15.8 µM] (inactive) in [7]; -9.27% [at 19 µM] (inactive) in assay [15]; -8.58% [at 19 µM] (inactive) in assay [9]. Besides, the activity change, negative = cytotoxicity in [11] is -2.64% [at 19 µM] (inactive). Further, the activation in assay [2] is 1.05% [at 19 µM] (inactive); in assay [8], -1.86% [at 15.8 µM] (inactive); in [16] it was 5.89% [at 19 µM] (inactive). Moreover, in [3], the activity change, negative = inhibition is 5.77% [at 18.9 µM] (inactive). Besides, the viability change, negative = cytotoxic in [6] is 1.27% [at 15.8 µM] (inactive). For the same molecule, the caspase activation in assay [19] was -2.38% [at 19 µM] (inactive). The caspase-3/7 activation in assay [10] was 0.247% [at 19 µM] (inactive). In assay [12], the max activation is 2.02% (inactive).
Consider `Clc1sc(Cl)c(Cl)c1Cl`, for which the Potency entry in [1], in assay [2], in assay [3], in assay [4], in assay [5] and in assay [6] was “inactive” throughout. The Potency entry in [7], in assay [8], in assay [17], in [15], in assay [19] and in [9] was “inactive” in each case. Besides, the Potency entry in assay [10], in assay [11], in assay [16] and in assay [14] was “inactive” each time. Moreover, in assay [18], the result was inactive.
Take `CCCCCCCC/C=C\CCCCCCCCN`: the Potency entry in assay [1], in assay [2], in assay [3], in [4], in assay [5] and in assay [6] was “inactive” throughout. Besides, the Potency entry in [7], in [8], in assay [17], in assay [19], in assay [9] and in assay [10] was “inactive” each time. In addition, the Potency result in assay [11], in assay [16] and in [13] was “inactive” each time. Moreover, the call in [18] was inactive. The max activation in assay [12] was -1.07% (inactive). Further, the Potency in assay [14] was 1.55 µM (active).

These data come from PubChem BioAssay (Tox21).
